Active and inactive are the calls of the source. The calls were made as follows: active = hit-call score of the fitted dose curve at least 0.9, where 1 is the maximum; inactive = score below 0.9.
Columns and labels:
Details in all cases: mRNA level, 48 h; actives raise or lower the signal
CYP4A11 (gene 1579) = assay: LTEA_HepaRG_CYP4A11: Life Technologies and Expression Analysis (LTEA) Assay for CYP4A11 using HepaRG (AID 2283486)
How it was run: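 Differentiated HepaRG cells, 48 h after plating, exposed in duplicate for 48 h to 8 half-log concentrations up to 100 uM in 0.5% DMSO in serum-free induction medium. CYP4A11 mRNA measured by TaqMan qRT-PCR, normalized to ACTB, GAPDH and POLR2A.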

[1] = read-out: DNA damage-inducible transcript 3 (DDIT3), DDIT3 (gene 1649); assay: LTEA_HepaRG_DDIT3: Life Technologies and Expression Analysis (LTEA) Assay for DNA damage-inducible transcript 3 (DDIT3) using HepaRG (AID 2283488)
How it was run: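 Changes in DDIT3 transcript, in either direction relative to 0.5% DMSO vehicle, were quantified by TaqMan qRT-PCR after 48 h chemical exposure of HepaRG cells at 8 concentrations, maximum 100 uM.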

[2] = read-out: Pro-epidermal growth factor (Homo sapiens) (UniProt P01133); assay: LTEA_HepaRG_EGF: Life Technologies and Expression Analysis (LTEA) Assay for Epidermal growth factor (EGF) using HepaRG (AID 2283489)
How it was run: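 HepaRG cells (~100,000/well, 48 h pre-culture) exposed in duplicate for 48 h in serum-free induction medium to 8 half-log concentrations up to 100 uM in 0.5% DMSO. EGF mRNA by qRT-PCR, normalized to ACTB/GAPDH/POLR2A; bidirectional fit versus DMSO.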

[3] = read-out: Early growth response protein 1 (EGR1) transcription factor, EGR1 (gene 1958); assay: LTEA_HepaRG_EGR1: Life Technologies and Expression Analysis (LTEA) Assay for Early growth response protein 1 (EGR1) transcription factor using HepaRG (AID 2283490)
How it was run: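 Differentiated HepaRG cells in serum-free induction medium exposed 48 hours, duplicate, to 8 half-log concentrations up to 100 uM in 0.5% DMSO. EGR1 mRNA measured by TaqMan qRT-PCR, normalized to ACTB, GAPDH, POLR2A; bidirectional fit versus DMSO.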

[4] = read-out: Ezrin (EZR), EZR (gene 7430); assay: LTEA_HepaRG_EZR: Life Technologies and Expression Analysis (LTEA) Assay for Ezrin (EZR) using HepaRG (AID 2283491)
How it was run: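 Gain or loss of EZR mRNA is scored relative to 0.5% DMSO in human HepaRG cultures treated 48 h with test chemicals in duplicate, eight half-log concentrations from 100 uM.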

[5] = read-out: Cytochrome P450 3A7 (Homo sapiens) (UniProt P24462); assay: LTEA_HepaRG_CYP3A7: Life Technologies and Expression Analysis (LTEA) Assay for CYP3A7 using HepaRG (AID 2283492)
How it was run: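 Differentiated HepaRG cells in serum-free induction medium exposed 48 h in duplicate to 8-point half-log series from 100 uM top in 0.5% DMSO. CYP3A7 mRNA by qRT-PCR, normalized to ACTB/GAPDH/POLR2A, bidirectional fit versus DMSO.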

CYP3A5 (gene 1577) = assay: LTEA_HepaRG_CYP3A5: Life Technologies and Expression Analysis (LTEA) Assay for CYP3A5 using HepaRG (AID 2283493)
How it was run: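 mRNA induction or loss of CYP3A5 assessed in HepaRG after 48 h dosing, 100 uM top concentration, duplicate wells; TaqMan qRT-PCR with ACTB, GAPDH, POLR2A normalization; 0.5% DMSO as negative control.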

[6] = read-out: Fatty Acid-Binding Protein 1 (FABP1), FABP1 (gene 2168); assay: LTEA_HepaRG_FABP1: Life Technologies and Expression Analysis (LTEA) Assay for Fatty Acid-Binding Protein 1 (FABP1) using HepaRG (AID 2283494)
How it was run: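 Differentiated human HepaRG cells exposed 48 h in serum-free induction medium to eight half-log concentrations up to 100 uM (0.5% DMSO), duplicate. FABP1 mRNA by qRT-PCR, normalised to ACTB, GAPDH, POLR2A; bidirectional fitting against DMSO.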

[7] = read-out: Cytochrome P450 4A22 (Homo sapiens) (UniProt Q5TCH4); assay: LTEA_HepaRG_CYP4A22: Life Technologies and Expression Analysis (LTEA) Assay for Cytochrome P450 4A22 (CYP4A22) using HepaRG (AID 2283495)
How it was run: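 Differentiated HepaRG cells in serum-free induction medium exposed 48 h in duplicate to eight half-log concentrations up to 100 uM in 0.5% DMSO. CYP4A22 mRNA quantified by TaqMan qRT-PCR, normalized to ACTB, GAPDH and POLR2A; bidirectional fit versus DMSO.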

[8] = read-out: Cytochrome P450 7A1 (Homo sapiens) (UniProt P22680); assay: LTEA_HepaRG_CYP7A1: Life Technologies and Expression Analysis (LTEA) Assay for Cytochrome P450 7A1 (CYP7A1) using HepaRG (AID 2283496)
How it was run: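 Gene expression endpoint in human HepaRG liver cells treated for 48 h with test chemicals (up to 100 uM, 0.5% DMSO). Values come from bidirectional concentration-response fitting versus DMSO.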

[9] = read-out: Glutathione S-Transferase (GSTA2), GSTA2 (gene 2939); assay: LTEA_HepaRG_GSTA2: Life Technologies and Expression Analysis (LTEA) Assay for Glutathione S-Transferase (GSTA2) using HepaRG (AID 2283497)
How it was run: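 Differentiated human HepaRG cells were exposed in duplicate for 48 h in serum-free induction medium, 8 points from 100 uM top in half-log steps, 0.5% DMSO. GSTA2 mRNA was measured by TaqMan qRT-PCR, normalized to ACTB, GAPDH and POLR2A; bidirectional fit versus DMSO.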

[10] = read-out: Glutamate-cysteine ligase catalytic (GCLC), GCLC (gene 2729); assay: LTEA_HepaRG_GCLC: Life Technologies and Expression Analysis (LTEA) Assay for Glutamate-cysteine ligase catalytic (GCLC) using HepaRG (AID 2283498)
How it was run: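 Differentiated HepaRG cells exposed 48 h in serum-free induction medium, eight-point half-log series topping at 100 uM in 0.5% DMSO, duplicates. GCLC mRNA by qRT-PCR normalized to ACTB, GAPDH and POLR2A, fitted bidirectionally versus DMSO.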

[11] = read-out: growth arrest and DNA damage 45 (GADD45G), GADD45G (gene 10912); assay: LTEA_HepaRG_GADD45G: Life Technologies and Expression Analysis (LTEA) Assay for growth arrest and DNA damage 45 (GADD45G) using HepaRG (AID 2283499)
How it was run: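 Differentiated human HepaRG cells, 48 h post-plating, exposed 48 h in serum-free induction medium to 8 half-log concentrations (top 100 uM, 0.5% DMSO) in duplicate. GADD45G mRNA measured by Fluidigm TaqMan qRT-PCR, normalized to ACTB, GAPDH, POLR2A; bidirectional fit versus DMSO.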

[12] = read-out: Glutamate-cysteine ligase regulatory (GCLM), GCLM (gene 2730); assay: LTEA_HepaRG_GCLM: Life Technologies and Expression Analysis (LTEA) Assay for Glutamate-cysteine ligase regulatory (GCLM) using HepaRG (AID 2283500)
How it was run: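 Human liver HepaRG cultures receive test chemicals for 48 hours at up to 100 uM in 0.5% DMSO. GCLM expression is measured by qRT-PCR and analysed for increases or decreases against vehicle.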

[13] = read-out: Glutathione S-transferase M3 (GSTM3), GSTM3 (gene 2947); assay: LTEA_HepaRG_GSTM3: Life Technologies and Expression Analysis (LTEA) Assay for Glutathione S-transferase M3 (GSTM3) using HepaRG (AID 2283501)
How it was run: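 Differentiated human HepaRG cells were exposed in duplicate for 48 h in serum-free induction medium, 8 points from 100 uM top in half-log steps, 0.5% DMSO. GSTM3 mRNA was measured by TaqMan qRT-PCR, normalized to ACTB, GAPDH and POLR2A; bidirectional fit versus DMSO.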

[14] = read-out: Heat shock 70 kDa protein 1 (HSPA1A), gene 3303; assay: LTEA_HepaRG_HSPA1A: Life Technologies and Expression Analysis (LTEA) Assay for Heat shock 70 kDa protein 1 (HSPA1A) using HepaRG (AID 2283502)
How it was run: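 HSPA1A induction in human HepaRG liver cells is measured after 48 h of chemical treatment (100 uM maximum, 0.5% DMSO vehicle). Expression comes from qRT-PCR normalized to endogenous controls.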

[15] = read-out: Hypoxia-inducible factor 1-alpha (Homo sapiens) (UniProt Q16665); assay: LTEA_HepaRG_HIF1A: Life Technologies and Expression Analysis (LTEA) Assay for Hypoxia-inducible factor 1 (HIF1A) Trancription factor using HepaRG (AID 2283503)
How it was run: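 HepaRG, 48 h exposure, 8-pt half-log series from 100 uM, 0.5% DMSO vehicle, duplicates. Readout: HIF1A transcript by qRT-PCR (Fluidigm array), housekeeping-normalised. Bidirectional curve fit vs DMSO baseline.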

[16] = read-out: 3-Hydroxy-3-Methylglutaryl-CoA Synthase 2 (HMGCS2), HMGCS2 (gene 3158); assay: LTEA_HepaRG_HMGCS2: Life Technologies and Expression Analysis (LTEA) Assay for 3-Hydroxy-3-Methylglutaryl-CoA Synthase 2 (HMGCS2) using HepaRG (AID 2283504)
How it was run: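 Human HepaRG cells in serum-free induction medium were exposed in duplicate for 48 h to 8-point half-log series from 100 uM top in 0.5% DMSO. HMGCS2 mRNA measured by TaqMan qRT-PCR, normalised to ACTB, GAPDH, POLR2A; bidirectional fit versus DMSO.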

[17] = read-out: Cytochrome P450 3A4 (Homo sapiens) (UniProt P08684); assay: LTEA_HepaRG_CYP3A4: Life Technologies and Expression Analysis (LTEA) Assay for CYP3A4 using HepaRG (AID 2283487)
How it was run: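 In a human hepatic line (HepaRG), duplicate wells were treated 48 h with up to 100 uM chemical in half-log dilutions. Endpoint: CYP3A4 mRNA induction or loss relative to 0.5% DMSO vehicle, by qRT-PCR.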

Measured: AC50

Sequence of Cytochrome P450 3A4 (Homo sapiens) (P08684 whole entry, looked up): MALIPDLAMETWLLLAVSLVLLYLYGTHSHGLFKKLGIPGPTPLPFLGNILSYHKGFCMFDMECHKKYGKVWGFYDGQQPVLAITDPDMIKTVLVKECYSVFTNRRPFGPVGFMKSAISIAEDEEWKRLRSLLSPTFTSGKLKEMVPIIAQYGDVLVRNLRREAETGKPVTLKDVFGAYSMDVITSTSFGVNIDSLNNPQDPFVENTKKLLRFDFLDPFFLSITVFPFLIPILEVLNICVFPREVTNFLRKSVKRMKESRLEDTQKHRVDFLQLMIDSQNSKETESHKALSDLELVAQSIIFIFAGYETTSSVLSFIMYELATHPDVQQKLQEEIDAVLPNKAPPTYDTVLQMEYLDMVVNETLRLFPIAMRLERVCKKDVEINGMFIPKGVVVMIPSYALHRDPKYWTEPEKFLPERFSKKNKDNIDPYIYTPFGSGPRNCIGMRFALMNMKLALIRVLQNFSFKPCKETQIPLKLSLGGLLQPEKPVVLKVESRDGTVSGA
Sequence of Cytochrome P450 3A7 (Homo sapiens) (P24462 whole entry, looked up): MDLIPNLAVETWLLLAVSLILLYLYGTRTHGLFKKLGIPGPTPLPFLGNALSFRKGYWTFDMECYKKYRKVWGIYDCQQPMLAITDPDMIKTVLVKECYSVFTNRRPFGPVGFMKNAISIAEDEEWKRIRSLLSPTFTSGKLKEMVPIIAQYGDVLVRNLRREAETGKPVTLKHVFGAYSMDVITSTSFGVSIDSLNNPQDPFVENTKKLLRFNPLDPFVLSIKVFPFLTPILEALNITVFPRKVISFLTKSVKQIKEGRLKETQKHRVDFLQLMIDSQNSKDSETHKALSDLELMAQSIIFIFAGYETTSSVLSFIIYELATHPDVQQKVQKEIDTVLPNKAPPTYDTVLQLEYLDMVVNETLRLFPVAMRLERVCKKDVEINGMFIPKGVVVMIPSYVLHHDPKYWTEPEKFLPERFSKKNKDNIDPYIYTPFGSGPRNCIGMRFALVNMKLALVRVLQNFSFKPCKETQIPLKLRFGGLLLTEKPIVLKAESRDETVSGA
Sequence of Hypoxia-inducible factor 1-alpha (Homo sapiens) (Q16665 whole entry, looked up): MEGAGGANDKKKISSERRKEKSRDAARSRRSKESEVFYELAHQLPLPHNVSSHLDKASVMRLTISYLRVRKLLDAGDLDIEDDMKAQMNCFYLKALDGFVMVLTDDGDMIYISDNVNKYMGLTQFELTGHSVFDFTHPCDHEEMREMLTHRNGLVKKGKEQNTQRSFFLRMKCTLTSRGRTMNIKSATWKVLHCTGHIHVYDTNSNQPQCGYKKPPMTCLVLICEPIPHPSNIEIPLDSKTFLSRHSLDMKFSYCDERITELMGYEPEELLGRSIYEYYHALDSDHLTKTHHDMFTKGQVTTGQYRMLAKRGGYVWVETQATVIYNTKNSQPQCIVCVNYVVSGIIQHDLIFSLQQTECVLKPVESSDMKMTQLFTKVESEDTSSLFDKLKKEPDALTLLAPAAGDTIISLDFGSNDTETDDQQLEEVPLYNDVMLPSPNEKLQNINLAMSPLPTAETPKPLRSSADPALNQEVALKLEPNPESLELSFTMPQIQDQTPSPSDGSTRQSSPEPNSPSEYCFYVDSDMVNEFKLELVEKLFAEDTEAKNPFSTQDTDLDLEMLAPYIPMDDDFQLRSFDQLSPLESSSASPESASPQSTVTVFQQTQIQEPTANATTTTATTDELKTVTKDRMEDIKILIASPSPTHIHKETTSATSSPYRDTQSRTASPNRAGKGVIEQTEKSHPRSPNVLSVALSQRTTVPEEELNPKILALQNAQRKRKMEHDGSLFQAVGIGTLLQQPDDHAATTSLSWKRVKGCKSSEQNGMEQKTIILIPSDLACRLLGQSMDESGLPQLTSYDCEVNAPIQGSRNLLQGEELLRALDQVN

C=CC(N)=O
not listed: [17]
inactive: all other assays above

CCC(=O)O[C@H]1CC[C@H]2[C@@H]3CCC4=CC(=O)CC[C@]4(C)[C@H]3CC[C@]12C
active: CYP4A11 (gene 1579) 1.16 µM | [6] 19.9 µM | [7] 0.308 µM | [8] 13.1 µM
inactive: all other assays above

Cc1ccccc1[N+](=O)[O-]
inactive: all assays above

C[C@]12CCC(=O)C=C1CC[C@@H]1[C@@H]2CC[C@]2(C)C(=O)CC[C@@H]12
active: CYP4A11 (gene 1579) 85.7 µM | [17] 30.8 µM | CYP3A5 (gene 1577) 50 µM | [6] 12.5 µM | [7] 72.7 µM | [8] 4.69 µM
not listed: [11] | [15]
inactive: all other assays above

O=C(NC(=O)c1cc(F)c(F)cc1Cl)Nc1cc(F)ccc1N1CCC(C(=O)O)CC1
active: CYP4A11 (gene 1579) 6.34 µM | [7] 7.84 µM | [8] 6.6 µM | [16] 20.3 µM
inactive: all other assays above

CCNc1nc(NC(C)C)nc(SC)n1
active: CYP4A11 (gene 1579) 50 µM | [17] 2.44 µM | [6] 28.3 µM | [8] 35.5 µM | [11] 63.9 µM | [16] 50 µM
inactive: all other assays above

NS(=O)(=O)C(F)(F)C(F)(F)C(F)(F)C(F)(F)C(F)(F)C(F)(F)C(F)(F)C(F)(F)F
inactive: [13]
active: CYP4A11 (gene 1579) 12.6 µM | [17] 10.7 µM | [1] 28.9 µM | [2] 8.93 µM | [3] 89 µM | [4] 11.4 µM | [5] 7.34 µM | CYP3A5 (gene 1577) 21 µM | [6] 9.04 µM | [7] 11.1 µM | [8] 8.86 µM | [9] 13 µM | [10] 5.02 µM | [11] 50 µM | [12] 0.993 µM | [14] 75.5 µM | [15] 11.4 µM | [16] 12.8 µM

CC(C)(O)C(=O)Nc1ccc([N+](=O)[O-])c(C(F)(F)F)c1
active: CYP4A11 (gene 1579) 42 µM | [2] 0.0411 µM | [3] 0.0388 µM | [6] 25 µM | [16] 44.8 µM
not listed: [1]
inactive: all other assays above

O=C(O)C(F)(F)C(F)(F)C(F)(F)C(F)(F)C(F)(F)C(F)(F)C(F)(F)C(F)(F)F
active: CYP4A11 (gene 1579) 89.5 µM | [17] 81.7 µM | [1] 77.9 µM | [3] 83.4 µM | [4] 77 µM | [5] 89 µM | [6] 81.1 µM | [7] 90 µM | [8] 86.7 µM | [9] 86.8 µM | [10] 75.3 µM | [11] 85.6 µM | [12] 77 µM | [16] 80.4 µM
inactive: [2] | CYP3A5 (gene 1577) | [13] | [15]

CCOC(=O)C(O)(c1ccc(Cl)cc1)c1ccc(Cl)cc1
active: CYP4A11 (gene 1579) 20.4 µM | [5] 50 µM | [7] 50 µM
inactive: all other assays above

CC(C)(c1ccccc1)c1ccc(O)cc1
active: [8] 88.7 µM | [9] 87.3 µM
not listed: CYP4A11 (gene 1579)
inactive: all other assays above

Oc1ccc(Cl)cc1Cl
inactive: all assays above

CCCCCCCCOC(=O)c1ccccc1C(=O)OCCCCCCCC
inactive: all assays above

CCCCCCOC(=O)c1ccccc1C(=O)OCCCCCC
active: CYP4A11 (gene 1579) 74.7 µM | [7] 83.9 µM
inactive: all other assays above

From PubChem BioAssay (EPA / NIEHS)
